PubChem BioAssay AID1159580 (chemical genetic matrix, 2015)
Where “and” joins values, the source holds several entries; their conditions need not be identical. Identical values can stand only once. The whole screen tested about 5,500 compounds, of which about 2,000 (36%) were called active. Roughly 18% stayed inconclusive and do not appear here. Cut-off read from the data, not from the text of the source: active = normalized growth mostly below about 0.91 (no sharp cut-off); inconclusive = no clear call, values can overlap the other calls; inactive = mostly above about 0.92. This is one part of the list.

Assay: chemical genetic growth profiling, strain panel (AID 1159580);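 note: tested at 20 µM; growth read once vehicle control cultures reached saturation at 30 °C; 1 = growth at the plate median or of vehicle wells; lower values mean less growth of the strain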
Conditions: S. cerevisiae deletion strains, growth OD

Measured: normalized growth

NCCCCC(=O)O
inactive: locus YAL013W, strain DEP1, stronger effect = lower value 1.03 | locus YAL021C, strain ccr4, stronger effect = lower value 1.01 | locus YAL026C, strain drs2, stronger effect = lower value 1.02 | locus YAL030W, strain snc1, stronger effect = lower value 1.01 | locus YAL040C, strain CLN3, stronger effect = lower value 1.01 | locus YBL061C, strain skt5, stronger effect = lower value 1.02 | locus YBR009C, strain hhf1, stronger effect = lower value 1.02 | locus YBR021W, strain FUR4, stronger effect = lower value 0.976 | locus YBR023C, strain chs3, stronger effect = lower value 1.02 | locus YBR171W, strain sec66, stronger effect = lower value 1.02 | locus YBR229C, strain ROT2, stronger effect = lower value 1.02 | locus YBR231C, strain swc5, stronger effect = lower value 1.02 | locus YBR279W, strain paf1, stronger effect = lower value 1.01 | locus YCL011C, strain gbp2, stronger effect = lower value 1.02 | locus YCL016C, strain dcc1, stronger effect = lower value 1.01 | locus YCL029C, strain bik1, stronger effect = lower value 0.998 | locus YCL061C, strain MRC1 (second series), stronger effect = lower value 1 | locus YCL069W, strain vba3, stronger effect = lower value 1.01 | locus YCR088W, strain abp1, stronger effect = lower value 1.02 | locus YDL005C, strain med2, stronger effect = lower value 1.02 | locus YDL035C, strain GPR1, stronger effect = lower value 1.02 | locus YDL040C, strain nat1, stronger effect = lower value 1.02 | locus YDL074C, strain BRE1, stronger effect = lower value 1.04 | locus YDL101C, strain DUN1, stronger effect = lower value 1.03 | locus YDL134C, strain PPH21, stronger effect = lower value 1.02 | locus YDL185W, strain tfp1, stronger effect = lower value 0.995 | locus YDL192W, strain arf1, stronger effect = lower value 0.992 | locus YDR001C, strain nth1, stronger effect = lower value 1.01 | locus YDR069C, strain doa4, stronger effect = lower value 1.02 | locus YDR101C, strain arx1, stronger effect = lower value 0.985 | locus YDR137W, strain rgp1, stronger effect = lower value 1.02 | locus YDR150W, strain NUM1, stronger effect = lower value 1.03 | locus YDR159W, strain sac3, stronger effect = lower value 1.03 | locus YDR162C, strain NBP2, stronger effect = lower value 1.04 | locus YDR195W, strain ref2 1.01 | locus YDR297W, strain sur2, stronger effect = lower value 1.02 | locus YDR318W, strain mcm21, stronger effect = lower value 0.992 | locus YDR334W, strain swr1, stronger effect = lower value 1.01 | locus YDR335W, strain msn5, stronger effect = lower value 1.01 | locus YDR388W, stronger effect = lower value 0.986 | locus YDR392W, strain spt3, stronger effect = lower value 1.01 | locus YDR502C, strain sam2, stronger effect = lower value 1 | locus YEL003W, strain gim4, stronger effect = lower value 1.01 | locus YEL037C, strain rad23, stronger effect = lower value 1 | locus YEL061C, strain CIN8 (second series), stronger effect = lower value 1.01 | locus YEL061C, strain CIN8, stronger effect = lower value 1.01 | locus YER002W, strain NOP16, stronger effect = lower value 1 | locus YER015W, strain faa2, stronger effect = lower value 1.02 | locus YER016W, strain bim1, stronger effect = lower value 1.02 | locus YER110C, stronger effect = lower value 0.977 | locus YER111C, strain swi4, stronger effect = lower value 1.03 | locus YER155C, strain BEM2 (second series), stronger effect = lower value 1.04 | locus YER155C, strain BEM2, stronger effect = lower value 1.03 | locus YER167W, strain BCK2, stronger effect = lower value 1.03 | locus YFR010W, strain ubp6, stronger effect = lower value 1.01 | locus YGL078C, strain dbp3, stronger effect = lower value 0.989 | locus YGL086W, strain mad1, stronger effect = lower value 0.993 | locus YGL167C, strain pmr1, stronger effect = lower value 1.03 | locus YGL173C, strain kem1, stronger effect = lower value 1.02 | locus YGL227W, strain vid30, stronger effect = lower value 1.02 | locus YGL240W, strain doc1, stronger effect = lower value 1.03 | locus YGL248W, strain PDE1, stronger effect = lower value 1.03 | locus YGL253W, strain hxk2, stronger effect = lower value 1.01 | locus YGR078C, strain PAC10, stronger effect = lower value 1.03 | locus YGR135W, strain pre9, stronger effect = lower value 0.985 | locus YGR229C, strain SMI1, stronger effect = lower value 1.02 and 1.01 | locus YGR252W, strain gcn5, stronger effect = lower value 0.917 | locus YHR013C, strain ard1, stronger effect = lower value 1.04 | locus YHR027C, strain rpn1, stronger effect = lower value 1.01 | locus YHR030C, strain SLT2, stronger effect = lower value 1.02 and 0.975 | locus YHR079C, strain IRE1 (second series), stronger effect = lower value 0.992 | locus YHR079C, strain IRE1, stronger effect = lower value 0.961 | locus YHR094C, strain hxt1, stronger effect = lower value 1 | locus YHR129C, strain ARP1, stronger effect = lower value 1.02 | locus YHR142W, strain chs7, stronger effect = lower value 1.03 | locus YHR200W, strain rpn10, stronger effect = lower value 1.01 | locus YIL066C, strain RNR3, stronger effect = lower value 1.02 | locus YIL073C, strain SPO22, stronger effect = lower value 1.02 | locus YIL125W, strain kgd1, stronger effect = lower value 0.994 | locus YIR030C, strain dcg1, stronger effect = lower value 0.998 | locus YJL092W, strain hpr5, stronger effect = lower value 1.02 | locus YJL095W, strain BCK1 (second series), stronger effect = lower value 1.03 | locus YJL095W, strain BCK1, stronger effect = lower value 1.02 and 0.979 | locus YJL115W, strain asf1, stronger effect = lower value 1.02 | locus YJL129C, strain trk1, stronger effect = lower value 1.03 | locus YJL134W, strain LCB3, stronger effect = lower value 1.02 | locus YJL154C, strain vps35, stronger effect = lower value 1.02 | locus YJL164C, strain tpk1, stronger effect = lower value 1.02 | locus YJL166W, strain qcr8, stronger effect = lower value 1.02 | locus YJL168C, strain set2, stronger effect = lower value 0.991 | locus YJL187C, strain SWE1 (second series), stronger effect = lower value 1.02 | locus YJR043C, strain POL32, stronger effect = lower value 1.03 | locus YJR066W, strain TOR1, stronger effect = lower value 0.902 | locus YJR075W, strain HOC1, stronger effect = lower value 1.03
